According to the supplement of paper PMC12819154, “High-throughput peptide-centric local stability assay extends protein–ligand identification to membrane proteins, tissues and bacteria” (Nature Structural & Molecular Biology, 2025):

Compound: CN[C@@H]1C[C@H]2O[C@@](C)([C@@H]1OC)n1c3ccccc3c3c4c(c5c6ccccc6n2c5c31)C(=O)NC4 [staurosporine]
Test: log2 fold change of tryptic peptide abundance, ligand vs vehicle (limited proteolysis) (log2 ratio); higher = more trypsin-susceptible (destabilized)
Details: ligand concentration: 20 uM; sample: mouse liver crude lysate; replicate design: treated separately

Chain of UniProt P19157 (P19157 whole entry): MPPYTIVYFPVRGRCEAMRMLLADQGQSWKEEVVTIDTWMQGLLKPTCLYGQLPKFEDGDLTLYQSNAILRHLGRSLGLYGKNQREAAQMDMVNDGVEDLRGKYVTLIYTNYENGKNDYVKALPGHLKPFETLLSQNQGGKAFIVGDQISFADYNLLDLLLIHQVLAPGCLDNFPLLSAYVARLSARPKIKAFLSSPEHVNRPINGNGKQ
Chain of UniProt Q8JZY4 (Q8JZY4 whole entry): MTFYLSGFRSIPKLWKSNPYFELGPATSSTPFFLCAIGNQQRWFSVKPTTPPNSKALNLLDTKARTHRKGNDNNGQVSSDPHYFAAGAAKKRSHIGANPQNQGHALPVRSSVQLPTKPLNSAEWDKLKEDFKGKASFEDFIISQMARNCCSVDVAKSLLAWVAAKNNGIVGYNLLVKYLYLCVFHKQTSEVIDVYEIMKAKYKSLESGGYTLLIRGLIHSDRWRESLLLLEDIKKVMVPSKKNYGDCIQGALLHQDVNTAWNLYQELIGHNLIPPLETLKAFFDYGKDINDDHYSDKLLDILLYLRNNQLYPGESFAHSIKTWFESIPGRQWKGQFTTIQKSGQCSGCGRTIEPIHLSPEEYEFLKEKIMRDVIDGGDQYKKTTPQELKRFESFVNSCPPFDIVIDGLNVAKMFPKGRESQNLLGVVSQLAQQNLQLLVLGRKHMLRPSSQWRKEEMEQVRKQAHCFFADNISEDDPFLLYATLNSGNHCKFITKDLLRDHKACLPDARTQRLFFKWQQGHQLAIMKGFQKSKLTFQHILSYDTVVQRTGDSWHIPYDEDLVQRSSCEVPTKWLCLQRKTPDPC
Chain of UniProt Q91XU3 (Q91XU3 whole entry): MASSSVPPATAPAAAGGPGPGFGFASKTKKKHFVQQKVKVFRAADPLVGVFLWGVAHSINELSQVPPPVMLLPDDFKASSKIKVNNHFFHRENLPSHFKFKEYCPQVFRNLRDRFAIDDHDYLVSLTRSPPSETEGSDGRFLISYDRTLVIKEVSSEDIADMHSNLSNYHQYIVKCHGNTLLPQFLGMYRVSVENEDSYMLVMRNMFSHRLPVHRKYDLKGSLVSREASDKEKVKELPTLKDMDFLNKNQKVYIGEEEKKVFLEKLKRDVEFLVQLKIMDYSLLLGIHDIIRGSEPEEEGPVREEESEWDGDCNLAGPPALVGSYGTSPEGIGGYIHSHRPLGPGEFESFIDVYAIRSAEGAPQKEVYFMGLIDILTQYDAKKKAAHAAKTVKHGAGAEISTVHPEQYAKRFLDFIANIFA
Chain of UniProt Q8CAQ8 (Q8CAQ8 whole entry): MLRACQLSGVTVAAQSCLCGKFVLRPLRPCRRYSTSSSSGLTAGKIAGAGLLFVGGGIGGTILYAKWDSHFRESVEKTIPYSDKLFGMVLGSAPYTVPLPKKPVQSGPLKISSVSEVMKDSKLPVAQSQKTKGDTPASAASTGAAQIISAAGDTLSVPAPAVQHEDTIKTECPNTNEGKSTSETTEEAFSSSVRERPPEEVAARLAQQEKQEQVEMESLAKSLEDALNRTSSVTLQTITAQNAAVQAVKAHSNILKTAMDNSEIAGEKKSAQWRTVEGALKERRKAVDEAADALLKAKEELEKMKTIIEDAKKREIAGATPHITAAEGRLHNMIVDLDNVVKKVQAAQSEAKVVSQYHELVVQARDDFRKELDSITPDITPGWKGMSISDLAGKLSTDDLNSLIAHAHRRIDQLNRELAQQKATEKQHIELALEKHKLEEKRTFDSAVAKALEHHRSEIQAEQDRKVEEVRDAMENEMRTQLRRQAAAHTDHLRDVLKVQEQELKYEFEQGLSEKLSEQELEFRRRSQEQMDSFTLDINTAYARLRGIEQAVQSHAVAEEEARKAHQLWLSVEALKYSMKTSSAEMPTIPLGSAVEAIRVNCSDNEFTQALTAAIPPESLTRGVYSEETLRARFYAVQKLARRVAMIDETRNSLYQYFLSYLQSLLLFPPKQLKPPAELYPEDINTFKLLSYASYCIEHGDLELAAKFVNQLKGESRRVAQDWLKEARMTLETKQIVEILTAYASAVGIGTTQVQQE
Chain of UniProt P09103 (P09103 whole entry): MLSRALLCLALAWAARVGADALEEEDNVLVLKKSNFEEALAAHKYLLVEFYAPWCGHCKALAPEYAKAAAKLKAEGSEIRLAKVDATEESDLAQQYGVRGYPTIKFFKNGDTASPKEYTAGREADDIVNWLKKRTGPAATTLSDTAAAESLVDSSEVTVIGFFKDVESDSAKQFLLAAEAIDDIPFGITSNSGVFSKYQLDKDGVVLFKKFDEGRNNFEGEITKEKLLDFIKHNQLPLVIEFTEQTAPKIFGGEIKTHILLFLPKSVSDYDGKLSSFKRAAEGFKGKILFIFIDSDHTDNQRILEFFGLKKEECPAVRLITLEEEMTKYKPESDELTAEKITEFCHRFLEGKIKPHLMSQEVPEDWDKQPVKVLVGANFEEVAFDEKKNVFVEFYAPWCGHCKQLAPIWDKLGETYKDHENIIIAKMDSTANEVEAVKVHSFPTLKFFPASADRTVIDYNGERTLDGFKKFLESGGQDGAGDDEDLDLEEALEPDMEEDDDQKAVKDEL
Chain of UniProt Q9DC61 (Q9DC61 whole entry): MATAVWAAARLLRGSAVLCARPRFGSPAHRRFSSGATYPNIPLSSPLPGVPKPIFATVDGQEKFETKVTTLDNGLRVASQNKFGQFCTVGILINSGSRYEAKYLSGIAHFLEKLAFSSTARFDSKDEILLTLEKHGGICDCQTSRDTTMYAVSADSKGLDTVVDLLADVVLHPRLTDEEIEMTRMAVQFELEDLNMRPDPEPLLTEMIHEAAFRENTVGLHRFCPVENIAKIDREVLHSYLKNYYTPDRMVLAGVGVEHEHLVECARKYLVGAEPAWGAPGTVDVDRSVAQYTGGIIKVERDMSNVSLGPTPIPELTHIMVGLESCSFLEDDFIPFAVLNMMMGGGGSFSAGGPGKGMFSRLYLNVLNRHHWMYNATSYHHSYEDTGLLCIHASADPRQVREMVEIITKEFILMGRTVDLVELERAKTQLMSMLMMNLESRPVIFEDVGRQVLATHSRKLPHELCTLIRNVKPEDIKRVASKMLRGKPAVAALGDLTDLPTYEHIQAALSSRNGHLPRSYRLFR
Chain of UniProt Q8BZ09 (Q8BZ09 whole entry): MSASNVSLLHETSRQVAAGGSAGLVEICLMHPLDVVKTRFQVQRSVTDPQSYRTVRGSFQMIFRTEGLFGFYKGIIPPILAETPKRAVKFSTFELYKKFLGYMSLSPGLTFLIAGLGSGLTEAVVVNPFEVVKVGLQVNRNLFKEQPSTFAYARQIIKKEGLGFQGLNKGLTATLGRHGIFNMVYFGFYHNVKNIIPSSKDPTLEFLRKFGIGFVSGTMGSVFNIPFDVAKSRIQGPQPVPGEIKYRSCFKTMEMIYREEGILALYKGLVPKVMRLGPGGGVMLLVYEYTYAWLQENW

Target	log2 fold change
UniProt Q8CAQ8 (peptide sequence: ATEKQHIELALEK, peptide start residue: 423)	-1.29
UniProt P09103 (peptide sequence: EADDIVNWLKK, peptide start residue: 123)	0.314
UniProt Q8BZ09 (peptide sequence: IQGPQPVPGEIK, peptide start residue: 234)	0.534
UniProt P19157 (peptide sequence: AFLSSPEHVNRPINGNGK, peptide start residue: 192)	-0.521
UniProt Q8JZY4 (peptide sequence: YLYLCVFHK, peptide start residue: 178)	0.47
UniProt Q9DC61 (peptide sequence: QVLATHSR, peptide start residue: 451)	-1.12
UniProt Q91XU3 (peptide sequence: VYIGEEEKK, peptide start residue: 252)	-1.32
